Measured values as given in PubChem BioAssay AID1851 (National Center for Advancing Translational Sciences (NCATS), 2009).
In all, about 16,000 compounds went through this assay and about 5,700 (36%) were called active. Another 24% or so got no clear call; they are omitted. This is one part of the list. Unmarked numbers belong to inactive results. Calls follow the shape of the dose curve; as a rule, active = well fitted curve in the direction sought with a large enough effect; inconclusive = small, poorly fitted or top-dose-only effect, or effect the other way; inactive = no such curve, though single readings can be large or run the other way.

molecular target: Cytochrome P450 1A2 (Homo sapiens) (UniProt P05177); assay: Cytochrome panel assay with activity outcomes; conditions: recombinant CYP, pro-luciferin dealkylation, luminescence, p450-cyp1a2; series mostly up to 57.1 µM; activity, negative = inhibition: at the top concentration
Sequence (P05177 whole entry, looked up): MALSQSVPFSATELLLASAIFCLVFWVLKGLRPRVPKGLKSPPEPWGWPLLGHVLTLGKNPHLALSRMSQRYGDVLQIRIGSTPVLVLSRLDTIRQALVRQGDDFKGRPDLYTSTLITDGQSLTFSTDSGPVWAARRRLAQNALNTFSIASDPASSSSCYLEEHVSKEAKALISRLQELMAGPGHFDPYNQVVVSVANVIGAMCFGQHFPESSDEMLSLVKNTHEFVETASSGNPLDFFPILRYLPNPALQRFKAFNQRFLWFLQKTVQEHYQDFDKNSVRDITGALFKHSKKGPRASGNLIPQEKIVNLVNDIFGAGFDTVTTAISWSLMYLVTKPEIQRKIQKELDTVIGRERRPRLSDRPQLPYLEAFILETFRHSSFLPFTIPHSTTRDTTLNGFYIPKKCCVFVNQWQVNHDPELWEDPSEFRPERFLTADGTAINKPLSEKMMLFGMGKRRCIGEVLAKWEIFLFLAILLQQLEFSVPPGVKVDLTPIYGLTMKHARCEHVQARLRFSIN
% is scaled to controls: 0 for no effect and ±100 for the full control effect.

Compound | activity, negative = inhibition | AC50
CCCN1CCc2cc(O)cc3c2[C@H]1Cc1ccc(O)c(O)c1-3 |  | 12.6 µM (active)
CC(=O)Nc1ccccc1C(=O)OCC(=O)c1ccc2ccccc2c1 |  | 3.16 µM (active)
O=C(Nc1ccc(Cl)cc1C(=O)c1ccccc1)c1ccco1 |  | 2.51 µM (active)
CN(C)C(=O)Oc1ccc[n+](C)c1 | 2.74% | 
CN(C)CCCc1cccnc1 | -10.2% [at 2.29 µM] | 
Nc1ncnc2c1ncn2[C@@H]1O[C@@H](COP(=O)(O)CP(=O)(O)OP(=O)(O)O)[C@H](O)[C@@H]1O | 2.41% | 
CSC([N-]/N=C/c1cccc(C)n1)=[S]=[Cu].CS[C@H]([S-])[N-]/N=C/c1cccc(C)n1 |  | 0.631 µM (active)
NCCP(=O)(O)O | -12.9% [at 11.4 µM] | 
C=C1C(O)(c2ccccc2)C2CC[N+]1(C)CC2 (configuration not stated) | 8.66% | 
Cc1ccc(N2C(=O)/C(=C/c3ccc(CN(CCC#N)S(C)(=O)=O)o3)C(=O)NC2=S)cc1C | -25.3% | 
c1cc(CN2CCCC3(CCNCC3)C2)ccn1 | -1.58% | 
CCC[C@@](C)(COC(N)=O)COC(=O)NC(C)C | 0.255% [at 25.6 µM] | 
O=C(O)[C@@H](O)[C@@H](O)[C@@H]1[O][Sb][O][C@@H]1CO | -5.14% [at 2.29 µM] | 
CC(C)CN1CC2(CCN(C(=O)Oc3ccccc3)CC2)C1 | -1.37% | 
Cc1nnc2ccc(-c3cccc(C(F)(F)F)c3)nn12 |  | 0.0794 µM (active)
O=C(Nc1ccccc1)N1CCC2(CC1)CCN(C(=O)Oc1ccccc1)CC2 | -16.7% | 
CN(C)CCCc1c[nH]c2ccccc12 | -12.5% [at 11.4 µM] | 
CCCCc1nc2ccccc2c(=O)n1-c1ccccc1[N+](=O)[O-] |  | 14.1 µM (active)
O=[N+]([O-])c1ccc(N2CCNCC2)cc1NC1CC1 |  | 0.708 µM (active)
O=C(O)CCCc1ccc(N(CCCl)CCCl)cc1 | -10.6% [at 25.6 µM] | 
Cc1ccc(S(=O)(=O)NCC2CCC(C(=O)N3CCC4(CC3)OCCO4)CC2)cc1 (configuration not stated) | -4.19% | 
CC(C)c1nccn1Cc1ccc(Cl)cc1Cl | -14.7% [at 11.4 µM] | 
C[C@H](c1ccccc1)N1CCN([C@@H](C)c2ccccc2)CC1 | -16% [at 2.29 µM] | 
O=[N+]([O-])c1cc(-c2ccc([As](=O)(O)O)cc2)ccc1[As](=O)(O)O | -10.9% [at 2.29 µM] | 

Compound | activity, negative = inhibition | AC50
O=C(Oc1ccccc1)N1CCC2(CCCN(Cc3nccs3)C2)CC1 | 1.1% | 
OC1(c2ccc(Cl)cc2)CCN(Cc2c[nH]c3ccccc23)CC1 |  | 31.6 µM (active)
C=C1[C@@H]2CC[C@H]3[C@@]4(C)C[C@@H](O[C@@H]5O[C@H](CO)[C@H](OS(=O)(=O)O)[C@@H](OS(=O)(=O)O)[C@@H]5OC(=O)CC(C)C)C[C@@H](C(=O)O)[C@H]4CC[C@@]3(C2)[C@H]1O | -10.2% [at 25.6 µM] | 
CO[C@H]1[C@H](O)[C@H](O[C@@H]2[C@H](Oc3cccc4c(O)c5c(=O)oc6ccc(C)c7c(=O)oc(c34)c5c67)O[C@@H](C)[C@H](O)[C@H]2O)O[C@@H](C)[C@@H]1O | -16.6% [at 11.4 µM] | 
Cc1ncsc1CCCl |  | 31.6 µM (active)
O=C(CCCN1CCC(n2c(=O)[nH]c3ccccc32)CC1)c1ccc(F)cc1 |  | inactive
COc1cccc2c1[C@H](CO)N1[C@H](C#N)[C@@H]3C[C@H](C(=O)O)[C@@H]([C@@H]1C2)N3C | -21% [at 2.29 µM] | 
CNCCc1c[nH]c2ccc(O)cc12 | -22.8% | 
COc1ccc(C2SCC(=O)Nc3c2c(C)nn3C2CCOC(C)(C)C2)cc1 (configuration not stated) | -2.75% | 
CCCN(CCC)C(=O)Cc1c(-c2ccc(Cl)cc2)nc2c(Cl)cc(Cl)cn12 | -10.1% | 
CNC(C)Cc1ccccc1Sc1ccc(O)cc1 (configuration not stated) | -2.13% | 
O=P(O)(O)CCP(=O)(O)O | 0.113% [at 11.4 µM] | 
NCCc1c[nH]c2ccc(O)cc12 |  | 2 µM (active)
CN(C(=O)Cc1ccc(Cl)c(Cl)c1)[C@@H](CN1CCCC1)c1cccc(OCC(=O)O)c1 | 2.92% | 
CSCC[C@@H](N)P(C)(=O)O | -11% [at 11.4 µM] | 
NN=C(N)N | -5.67% | 
O=C(C[n+]1ccc2ccccc2c1)c1ccc2ccc3ccccc3c2c1 |  | 2.51 µM (active)
Cn1ccnc1 |  | inactive
C=CCN1C[C@@H](C)N([C@H](c2ccc(C(=O)N(CC)CC)cc2)c2cccc(OC)c2)C[C@H]1C | -7.59% | 
Fc1ccccc1CCNCc1cccc(Cl)c1Cl |  | 5.62 µM (active)
Nc1ccc(S(=O)(=O)c2ccc(NCN3C(=O)NC(=O)C(=O)C3=O)cc2)cc1 | -12.8% [at 11.4 µM] | 
CC[C@]1(C2=NCCN2)Cc2ccccc2O1 | -6.04% | 
CC[C@@H]1CN2CCc3cc(OC)c(OC)cc3[C@H]2C[C@@H]1C[C@@H]1NCCc2cc(O)c(OC)cc21 | -7.35% [at 25.6 µM] | 
